From PubChem BioAssay AID1159580 (chemical genetic matrix, 2015)
About 2,000 (36%) of roughly 5,500 compounds were called active. Inconclusive results (about 18%) are left out. No stated cut-off is given here; in the data, active means normalized growth mostly below about 0.91 (no sharp cut-off); inconclusive means no clear call, values can overlap the other calls; inactive means mostly above about 0.92. The list shows a part of the results.

Assay: chemical genetic growth profiling, strain panel (AID 1159580);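 further: tested at 20 µM; growth read once vehicle control cultures reached saturation at 30 °C; 1 = growth at the plate median or of vehicle wells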
Settings: growth OD

Measured: normalized growth

COc1cc2c(cc1OC)Cc1cc(OC)c(OC)cc1Cc1cc(OC)c(OC)cc1C2
inactive: S. cerevisiae deletion strains, locus YJR066W, strain TOR1, stronger effect = lower value 0.974 | S. cerevisiae deletion strains, locus YJR075W, strain HOC1, stronger effect = lower value 1.02 | S. cerevisiae deletion strains, locus YKL009W, strain mrt4, stronger effect = lower value 0.942 | S. cerevisiae deletion strains, locus YKL068W, stronger effect = lower value 1.02 | S. cerevisiae deletion strains, locus YKL085W, strain MDH1 (second series), stronger effect = lower value 0.927 | S. cerevisiae deletion strains, locus YKL085W, strain MDH1, stronger effect = lower value 0.927 | S. cerevisiae deletion strains, locus YKL160W, strain elf1, stronger effect = lower value 1.02 | S. cerevisiae deletion strains, locus YKL190W, strain CNB1, stronger effect = lower value 0.992 | S. cerevisiae deletion strains, locus YKR001C, strain vps1, stronger effect = lower value 1.04 | S. cerevisiae deletion strains, locus YKR026C, strain gcn3, stronger effect = lower value 1 | S. cerevisiae deletion strains, locus YKR091W, strain srl3, stronger effect = lower value 1.03 | S. cerevisiae deletion strains, locus YLL001W, strain dnm1, stronger effect = lower value 1.01 | S. cerevisiae deletion strains, locus YLL026W, stronger effect = lower value 1.04 | S. cerevisiae deletion strains, locus YLL041C, strain sdh2, stronger effect = lower value 1.03 | S. cerevisiae deletion strains, locus YLR027C, strain aat2, stronger effect = lower value 1.03 | S. cerevisiae deletion strains, locus YLR039C, strain RIC1, stronger effect = lower value 1.05 | S. cerevisiae deletion strains, locus YLR058C, strain SHM2, stronger effect = lower value 1.02 | S. cerevisiae deletion strains, locus YLR102C, strain apc9, stronger effect = lower value 1.03 | S. cerevisiae deletion strains, locus YLR113W, strain HOG1, stronger effect = lower value 1.05 | S. cerevisiae deletion strains, locus YLR221C, strain rsa3, stronger effect = lower value 1.04 | S. cerevisiae deletion strains, locus YLR258W, strain gsy2, stronger effect = lower value 1.03 | S. cerevisiae deletion strains, locus YLR262C, strain YPT6 (second series), stronger effect = lower value 1.05 | S. cerevisiae deletion strains, locus YLR262C, strain YPT6, stronger effect = lower value 1.08 | S. cerevisiae deletion strains, locus YLR268W, strain sec22, stronger effect = lower value 1.04 | S. cerevisiae deletion strains, locus YLR320W, strain mms22, stronger effect = lower value 1.03 | S. cerevisiae deletion strains, locus YLR330W, strain CHS5, stronger effect = lower value 1.01 | S. cerevisiae deletion strains, locus YLR342W, strain FKS1 (second series), stronger effect = lower value 1 | S. cerevisiae deletion strains, locus YLR342W, strain FKS1, stronger effect = lower value 1.04 | S. cerevisiae deletion strains, locus YLR357W, strain rsc2, stronger effect = lower value 1.05 | S. cerevisiae deletion strains, locus YLR370C, strain arc18, stronger effect = lower value 1.03 | S. cerevisiae deletion strains, locus YLR371W, strain rom2, stronger effect = lower value 1.03 | S. cerevisiae deletion strains, locus YLR384C, strain iki3, stronger effect = lower value 1.03 | S. cerevisiae deletion strains, locus YLR418C, strain cdc73, stronger effect = lower value 1.04 | S. cerevisiae deletion strains, locus YML016C, strain PPZ1, stronger effect = lower value 1.01 | S. cerevisiae deletion strains, locus YML032C, strain rad52, stronger effect = lower value 1.01 | S. cerevisiae deletion strains, locus YML120C, strain ndi1, stronger effect = lower value 1.02 | S. cerevisiae deletion strains, locus YML124C, strain tub3, stronger effect = lower value 1.06 | S. cerevisiae deletion strains, locus YMR058W, strain fet3, stronger effect = lower value 1.03 | S. cerevisiae deletion strains, locus YMR078C, strain ctf18, stronger effect = lower value 1.04 | S. cerevisiae deletion strains, locus YMR125W, strain sto1, stronger effect = lower value 1.05 | S. cerevisiae deletion strains, locus YMR129W, stronger effect = lower value 1.04 | S. cerevisiae deletion strains, locus YMR205C, strain PFK2, stronger effect = lower value 1.05 | S. cerevisiae deletion strains, locus YMR223W, strain ubp8, stronger effect = lower value 1.03 | S. cerevisiae deletion strains, locus YMR231W, strain pep5, stronger effect = lower value 1.03 | S. cerevisiae deletion strains, locus YMR263W, strain SAP30, stronger effect = lower value 1.01 | S. cerevisiae deletion strains, locus YMR307W, strain GAS1, stronger effect = lower value 1.04 | S. cerevisiae deletion strains, locus YNL067W, strain RPL9B, stronger effect = lower value 1.03 | S. cerevisiae deletion strains, locus YNL071W, strain lat1, stronger effect = lower value 1.03 | S. cerevisiae deletion strains, locus YNL183C, strain NPR1, stronger effect = lower value 0.956 | S. cerevisiae deletion strains, locus YNL209W, strain ssb2, stronger effect = lower value 1.03 | S. cerevisiae deletion strains, locus YNL233W, strain BNI4, stronger effect = lower value 1.01 | S. cerevisiae deletion strains, locus YNL248C, strain rpa49, stronger effect = lower value 1.03 | S. cerevisiae deletion strains, locus YNL250W, strain rad50, stronger effect = lower value 1.04 | S. cerevisiae deletion strains, locus YNL271C, strain bni1, stronger effect = lower value 1.02 | S. cerevisiae deletion strains, locus YNL298W, strain CLA4, stronger effect = lower value 1.02 | S. cerevisiae deletion strains, locus YNL307C, strain MCK1, stronger effect = lower value 1.03 | S. cerevisiae deletion strains, locus YNL322C, strain KRE1 (second series), stronger effect = lower value 1.05 | S. cerevisiae deletion strains, locus YNL322C, strain KRE1, stronger effect = lower value 1.03 | S. cerevisiae deletion strains, locus YNR049C, strain mso1, stronger effect = lower value 1.03 | S. cerevisiae deletion strains, locus YNR052C, strain pop2, stronger effect = lower value 1.02 | S. cerevisiae deletion strains, locus YOL012C, strain htz1 0.876 | S. cerevisiae deletion strains, locus YOL147C, strain pex11, stronger effect = lower value 1.02 | S. cerevisiae deletion strains, locus YOR001W, strain rrp6, stronger effect = lower value 1.02 | S. cerevisiae deletion strains, locus YOR061W, strain CKA2, stronger effect = lower value 1.01 | S. cerevisiae deletion strains, locus YOR069W, strain VPS5, stronger effect = lower value 1.01 | S. cerevisiae deletion strains, locus YOR070C, strain gyp1, stronger effect = lower value 1.03 | S. cerevisiae deletion strains, locus YOR080W, strain dia2, stronger effect = lower value 1.04 | S. cerevisiae deletion strains, locus YOR083W, strain WHI5, stronger effect = lower value 1.01 | S. cerevisiae deletion strains, locus YOR106W, strain vam3, stronger effect = lower value 1.07 | S. cerevisiae deletion strains, locus YOR136W, strain idh2, stronger effect = lower value 1.05 | S. cerevisiae deletion strains, locus YOR144C, strain elg1, stronger effect = lower value 1.04 | S. cerevisiae deletion strains, locus YOR184W, strain ser1, stronger effect = lower value 1.03 | S. cerevisiae deletion strains, locus YOR231W, strain MKK1, stronger effect = lower value 1.04 | S. cerevisiae deletion strains, locus YOR265W, strain rbl2, stronger effect = lower value 1.02 | S. cerevisiae deletion strains, locus YOR270C, strain vph1, stronger effect = lower value 1.03 | S. cerevisiae deletion strains, locus YOR290C, strain snf2, stronger effect = lower value 0.995 | S. cerevisiae deletion strains, locus YOR316C, strain cot1, stronger effect = lower value 1.02 | S. cerevisiae deletion strains, locus YPL051W, strain arl3, stronger effect = lower value 1.02 | S. cerevisiae deletion strains, locus YPL055C, strain LGE1, stronger effect = lower value 1.03 | S. cerevisiae deletion strains, locus YPL078C, strain atp4, stronger effect = lower value 1.03 | S. cerevisiae deletion strains, locus YPL106C, strain sse1, stronger effect = lower value 1.06 | S. cerevisiae deletion strains, locus YPL240C, strain hsp82, stronger effect = lower value 1.02 | S. cerevisiae deletion strains, locus YPL256C, strain CLN2, stronger effect = lower value 1.06 | S. cerevisiae deletion strains, locus YPR119W, strain clb2, stronger effect = lower value 1 | S. cerevisiae deletion strains, locus YPR141C, strain kar3, stronger effect = lower value 1.03 | S. cerevisiae deletion strains, locus YPR163C, strain tif3, stronger effect = lower value 1.03 | S. cerevisiae deletion strains, locus YPR167C, strain met16, stronger effect = lower value 1.03 | S. cerevisiae deletion strains, strain wtn01, stronger effect = lower value 1.04 | S. cerevisiae strains, strain wild type, stronger effect = lower value 1.03
